# High-throughput results from PubChem.
# CHX counter – Cycloheximide Counterscreen for Small Molecule Inhibitors of Shiga Toxin. max response, %. cell reporter, cycloheximide protein synthesis inhibition counterscreen. 300,000 compounds, 12% hits; in the data active = max response mostly above about 13%, no sharp cut-off; inactive = mostly below about 14%; note: read at 38.3 µM for the half of the compounds with a filed dose
# Pf growth 96h – Primary qHTS for delayed death inhibitors of the malarial parasite plastid, 96 hour incubation | P. falciparum luciferase reporter growth, 96 h | Potency, µM (titrated, usually from 28.7 µM), usual class: inhibitors | 320,000 compounds, 6.9% hits
#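 Two-generation exposure (96 h) targets delayed-death phenotype. Reporter parasites carrying integrated firefly luciferase, in red cells at 2% hematocrit and 0.05% parasitemia final, kept at 37 C, 5% CO2; luminescence loss indicates inhibition.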
# Pf growth 48h – Primary qHTS for delayed death inhibitors of the malarial parasite plastid, 48 hour incubation; P. falciparum luciferase growth in erythrocytes, 48 h; Potency, µM (doses to about 28.7 µM), hits mostly inhibitors; 310,000 compounds, 5.9% hits; AID 504832, 2011
#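 Erythrocytes infected with P. falciparum carrying an integrated firefly luciferase reporter (2% hematocrit, 0.1% parasitemia final) were exposed to compounds in RPMI 1640 with 0.5% Albumax at 37 C, 5% CO2. Growth inhibition was scored as reduced luminescence.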
# SARS PLP yeast – qHTS of Yeast-based Assay for SARS-CoV PLP; 330,000 compounds, 0.19% hits; AID 485353, 2010; S. cerevisiae expressing SARS-CoV PLpro, growth rescue; Potency, µM (top dose mostly 32.9 µM), most hits filed as activators; calls by dose curve; note: nearly all actives have a fitted effect of over 55% in size
# Shiga inhibitor – A qHTS for Small Molecule Inhibitors of Shiga Toxin; Vero cells, Shiga toxin protein synthesis inhibition reporter; inhibition, % at 38.7 µM; 290,000 compounds, 9.2% hits; AID 2315, 2010; in the data active = inhibition mostly above about 28%, no sharp cut-off; inactive = mostly below about 43%
# NS1 inh – qHTS Assay for Inhibitors of Influenza NS1 Protein Function; Potency, µM (series often up to 46.1 µM); 270,000 compounds, 0.4% hits; AID 2326, 2010; calls by dose curve; note: actives are rising curves; nearly all actives have a fitted effect of over 50% in size
#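 S. cerevisiae expressing influenza A NS1, grown in glucose, washed, then diluted 1:100 into pH 6.0 -URA galactose medium with 23 nl compound. Growth recovery read as OD600; NS1-free strain serves as control.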
# A number is an active result; 0 = inactive; ? = inconclusive; - = no result shown; + = active, no number; [ ] = remark or other dose. An excerpt weighted towards active compounds, which were near 21% of everything screened. Unless noted, calls come from the whole dose curve; as a rule, active = well fitted inhibition curve with a large enough effect; inconclusive = small, poorly fitted or top-dose-only effect, or another doubt; inactive = no such curve, though single readings can be large or run the other way.
SMILES,CHX counter,Pf growth 96h,Pf growth 48h,SARS PLP yeast,Shiga inhibitor,NS1 inh
Cc1ccc(NC(=O)c2cncc(Br)c2)cc1S(=O)(=O)N(C)C,38,0,0,0,99,0
O=C(NC(=S)Nc1c(F)cc(F)cc1Br)c1ccc2c(c1)OCCO2,28,0,0,0,84,0
COc1ccc([N+](=O)[O-])cc1N(CC(O)CN1CCOCC1)S(=O)(=O)c1ccccc1 (stereo not drawn),0,0,0,0,0,0
CCCC(=O)Nc1nnc(-c2ccco2)s1,40,13µM,0,0,58,0
Cc1ccc(/C=N/Nc2nc(C(C)(C)C)cs2)o1,45.7,0,?,0,92.9,0
Clc1nc(NCc2cccnc2)nc(N2CCOCC2)n1,0,?,0,0,0,0
O=C1NC(=S)NC(=O)C1=Cc1cccc2cc3ccccc3cc12,0,?,?,0,0,0
COc1ccc2[nH]c(=O)c(CN(CC3CCCO3)S(=O)(=O)c3ccccc3)cc2c1 (stereo not drawn),0,1.65µM,0,0,0,0
O=C(CSc1nccc(=O)[nH]1)Nc1ccc(Oc2ccccc2)cc1,0,?,0,0,-,0
O=C(c1cc(S(=O)(=O)N2CCOCC2)ccc1F)N(CCc1ccccc1)Cc1ccccc1,-,?,9.3µM,0,-,-
Cc1ccc(-c2cc(C(=O)N/N=C/c3ccccc3O)n[nH]2)o1,34,?,5.2µM,0,60,0
Cc1ccc(NS(=O)(=O)c2ccc(OCC(=O)NCC3CCCO3)cc2)cc1 (stereo not drawn),0,9.3µM,0,0,0,0
CCOc1cccc(C(=O)NC(=S)Nc2ccc(Cl)cc2C(=O)O)c1,0,0,0,0,0,-
Nc1nc(NCCN2CCOCC2)nc(NCc2ccccc2)c1[N+](=O)[O-],0,8.3µM,6.6µM,0,0,0
Cc1cc([N+](=O)[O-])nn1Cc1ccc(C(=O)N/N=C/c2ccc(N(C)C)cc2)cc1,0,0,0,0,0,0
Cc1ccc(C(OCC(O)CNC(CO)C(O)c2ccc([N+](=O)[O-])cc2)c2ccccc2)cc1 (stereo not drawn),0,?,?,0,0,0
Cc1[nH]c2ccccc2c1/C=N/NC(=O)c1cc(-c2ccncc2)nc2ccccc12,0,6.6µM,?,0,0,0
O=C1c2oc3ccccc3c(=O)c2C(c2cccc(O)c2)N1CCCN1CCOCC1 (stereo not drawn),0,0,-,0,0,0
CC(C)(C)c1[nH]nc2c1C(c1cccnc1)C(C#N)=C(N)O2 (stereo not drawn),0,?,0,0,0,0
C[C@]12CC[C@H]3c4ccc(O)cc4CC[C@@H]3[C@H]1C/C(=N/O)[C@H]2O,-,-,-,-,-,0
COc1ccc(S(=O)(=O)N(CC(=O)NCc2cccnc2)c2ccc(F)cc2)cc1OC,0,?,0,0,0,0
Cc1ccc(C(=O)NCc2ccc3c(c2)OCO3)cc1C,35,0,-,0,55,0
Cc1ccc(NC(=O)CN(C)C(=O)c2n[nH]c(=O)c3ccccc23)cc1,0,0,0,0,0,-
O=C(NC(=S)Nc1ccc(N2CCOCC2)cc1)c1ccc2c(c1)OCCO2,42,0,0,0,61,0
CC(C)(C)C(=O)Cn1nnc(-c2ccc(C(F)(F)F)cc2)n1,0,0,0,0,0,0
SMILES,CHX counter,Pf growth 96h,Pf growth 48h,SARS PLP yeast,Shiga inhibitor,NS1 inh
O=C(CSc1ncn[nH]1)Nc1cc(S(=O)(=O)N2CCCC2)ccc1Cl,0,0,0,0,0,-
C/C(=N\Nc1ccccn1)c1ccc(OC(F)F)cc1,0,0,0,0,38,0
COc1cc(O)c(C(CCN2CCN(c3ccccc3)CC2)c2ccc3c(c2)OCO3)c(OC)c1 (stereo not drawn),0,0.33µM,0.83µM,0,0,0
N#Cc1c(N)nc2c(c1-c1ccc(Br)s1)CCCC2,0,0,0,?,0,0
O=C(c1ccco1)N1N=C2CCCCCC2C1(O)C(F)(F)F (stereo not drawn),0,0,0,0,0,0
O=C(c1ccccn1)c1cc2ccccc2n1S(=O)(=O)c1ccccc1,26,0,0,0,43,0
COc1ccc(C(=O)ON=C2CCN(c3ccc([N+](=O)[O-])cc3)CC2)cc1,0,?,0,0,0,0
Cc1ccc(OCC(=O)OCC(=O)c2ccccc2)cc1C,0,?,0,0,0,0
COc1ccc(NC(=O)CN(C)C(=O)c2ccc(S(=O)(=O)Nc3ccccc3C)cc2)cc1,-,?,?,0,-,-
Cc1cc(C)c(NC(=O)NC(=O)c2cccc(F)c2)c(C)n1,15,0,0,0,0,0
CCOCCCNC(=O)c1ccc2c(c1)OCO2,23,-,0,0,58,0
Clc1ccc(Cc2nc(-c3ccncc3)no2)cc1,17,0,?,0,0,0
COc1cc(/C=N/NC(=O)CCN2CCN(C(c3ccccc3)c3ccccc3)CC2)ccc1O,0,11.7µM,?,0,0,0
Cc1cc(C)nc(/N=C(\NC(=O)C(C)(C)C)Nc2ccc(F)cc2)n1,0,0,0,0,0,0
COc1ccc(CCNC(=O)c2cc(-c3cc(C)ccc3O)n[nH]2)cc1OC,0,?,-,0,0,0
Cc1ccc2nc(NC(=O)c3ccc(Cn4cc(Cl)cn4)o3)sc2c1,32.8,0,0,0,0,0
O=C1/C(=C/c2cccnc2)SC(=S)N1CCc1ccccc1,0,0,?,0,0,0
CCCc1cc(=O)[nH]c(SCc2csc(-c3ccccc3)n2)n1,0,0,0,0,0,0
CC(C)OCCCNC(=O)c1ccc2c(c1)S(=O)(=O)c1ccccc1C2=O,0,9.3µM,0,0,0,0
Clc1ccc(-c2csc(Nc3ccccc3)[n+]2Cc2ccco2)c(Cl)c1,48,?,12µM,0,110,0
O=C(O)C(Cc1ccccc1)Nc1ccc([N+](=O)[O-])cc1[N+](=O)[O-] (stereo not drawn),20,6.6µM,?,0,0,0
Cc1ccc(N2C(=O)N(CC(=O)N3CCOCC3)C(=O)C2C)cc1 (stereo not drawn),0,0,0,0,0,-
O=C(NCc1ccccc1)c1ccco1,0,?,0,0,0,0
Cc1ccc(C(=O)N2CCN(C34CC5CC(CC(C5)C3)C4)CC2)o1,0,?,0,0,0,0
COc1cc2c(C#N)c(N3CCCCC3)nc(N)c2c(N)n1,0,0,0,0,0,0
